The record followed here is PubChem BioAssay AID890 (National Center for Advancing Translational Sciences (NCATS), 2007).

“And” between values parts separate entries of the source, which are not always exact repeats. Equal values may be shown once. The source made the active and inactive calls. Where a call stands in place of a potency, no number is given. Calls follow the shape of the dose curve; as a rule, active = well fitted activation curve with a large enough effect; inactive = flat fitted curve, though single readings scatter.

The assay is described as follows: Confirmation Concentration-Response Assay for Epigenetic Modulators. The settings on record: murine C127i cells, silenced GFP reporter derepression, imaging; series mostly up to 46 µM. The source says:
NIH Molecular Libraries Screening Centers Network [MLSCN] NIH Chemical Genomics Center [NCGC] MLSCN Grant: 1 X01 MH079860-01 Assay Provider: Elisabeth D. Martinez, University of Texas SW Medical Center NCGC Assay Overview: The Locus Derepression assay detects the derepression of a GFP reporter that is stably integrated in a region of the genome of murine c127i mammary cells that is presumably silenced. GFP transcription in this construct is controlled by a CMV promoter, which normally is strong and constitutively active. However, this line was selected for lack of constitutive expression of the GFP protein. GFP production can be induced by incubating the cells with histone deacetylase or DNA methyltransferase inhibitors. Compounds that cause derepression of the locus to express GFP are identified by enumerating GFP positive cells using a laser-scanning microplate cytometer.
NCGC Assay Protocol Summary: Two hundred and fifty cells in 5 uL per well were dispensed into black, clear-bottom 1536-well plates. Twenty-three nL compound was transferred to the assay plate and cells were incubated 30 hours at 37 C. Medium was removed, cells were washed two times with PBS, and GFP-positive cells were enumerated as fluorescent objects between the sizes of 20 to 120 um width and depth using a laser-scanning microplate imager (Acumen Explorer Ex3, TTP Labtech) Keywords: NIH Roadmap, MLSCN, MLI, MLSMR, qHTS, NCGC, qHTS, HDAC, DNMT, HAT, DNA methyltransferases, histone acetyl transferases, histone deacetylases
On to `CCNc1nc(NCC)nc(-n2nc(C)cc2C)n1`, for which the Potency entry was “inactive”. The entry for `Cc1cc(C)n(-c2nc(N(C)C)nc(N(C)C)n2)n1` is “inactive”. The entry for `CN1C(=S)SC(c2ccccc2)N(C)C1c1ccccc1` (stereo not given) is “inactive”; for `c1ccc(Nc2nc(Nc3ccccc3)nc(-n3cccn3)n2)cc1` it is “inactive”. In the case of `CCNc1nc(NCC)nc(-n2cc(C(=O)c3cc(Cl)ccc3O)cn2)n1`, the Potency entry was “inactive”. In the case of `c1cnn(-c2nc(N3CCOCC3)nc(N3CCOCC3)n2)c1` it was “inactive”; in that of `Cc1ccc(N=Nc2ccc(O)c3ncccc23)cc1C`, “inactive”; in that of `O=C(Oc1cccc2cccnc12)c1ccc(Br)o1`, 14.6 µM (active). For the compound `CC(C)C(=O)NC(c1ccc(N(C)C)cc1)c1ccc2cccnc2c1O` (stereo not given), the Potency is 8.14 µM (active). Regarding `O=C(CSc1cccc2cccnc12)Nc1ccccc1`, the Potency result was “inactive”. In the case of `COc1ccc(C)cc1NC(c1ccccn1)c1ccc2cccnc2c1O` (stereo not given) it was “inactive”; in that of `Cc1ccc2ccc(C(Nc3cccc(Cl)c3)c3ccccn3)c(O)c2n1` (stereo not given), “inactive”.

`COc1ccc(C(NC(=O)C(C)C)c2ccc3cccnc3c2O)cc1` (stereo not given): the Potency is 7.83 µM (active). In the case of `CN(C)C(=O)CSc1cccc2cccnc12` it was 6.96 µM (active). In the case of `O=C1OCCC1Sc1cccc2cccnc12` (stereo not given) it was 7.44 µM (active); in that of `CCCCC1CC1C(=O)Nc1ccc(OC)c(OC)c1` (stereo not given), 14.3 µM (active). In the case of `Oc1c(C(Nc2ccccn2)c2ccco2)cc(Cl)c2cccnc12` (stereo not given) it was “inactive”; in that of `COc1ccc(C(=O)NC(c2ccco2)c2cc(Cl)c3cccnc3c2O)cc1` (stereo not given), “inactive”. Regarding `S=C1SCN(C2CCCC2)CN1Cc1ccco1`, the Potency result was “inactive”. In the case of `Oc1ccc(COCc2ccccc2)c2cccnc12` it was “inactive”; in that of `CCN1CSC(=S)N(CC)C1`, 7 µM (active).

For `Cc1cc(C)n(-c2nc(NC(C)(C)C)nc(NC(C)(C)C)n2)n1`, the Potency result was “inactive”. For `CC(C)C(=O)NC(c1ccc(C(C)C)cc1)c1cc(Cl)c2cccnc2c1O` (stereo not given), the Potency entry was “inactive”. The entry for `Cc1cc(C)n(-c2nc(NC(C)C)nc(NC(C)C)n2)n1` is “inactive”. Turning to `CC(C)C(=O)NC(c1ccco1)c1cc([N+](=O)[O-])c2cccnc2c1O` (stereo not given), the Potency entry was “inactive”.

Take `COc1ccc(NC(c2ccccn2)c2ccc3cccnc3c2O)cc1` (stereo not given): the Potency entry was “inactive”.

Turning to `CN1CCN(Cc2cc(Cl)c3cccnc3c2O)CC1`, the Potency was 6.08 µM (active). The entry for `O=C(CC(c1ccco1)S(=O)(=O)c1ccccc1)c1ccc(F)cc1` (stereo not given) is “inactive”; for `CC(C)C(=O)NC(/C=C/c1ccccc1)c1cc([N+](=O)[O-])c2cccnc2c1O` (stereo not given) it is “inactive”.

`COCc1cc(CN2CCN(C)CC2)c(O)c2ncccc12`: the Potency was 37.6 µM (active). The figure for `O=Nc1ccc(O)c2ncccc12` is 2.78 µM (active). The figure for `O=C(CSc1cccc2cccnc12)N1CCCC1` is 8.94 µM (active).

Take `Oc1c(C(Nc2ccccc2C(F)(F)F)c2ccccn2)ccc2cccnc12` (stereo not given): the Potency entry is “inactive”. In the case of `CC(/C=C/C(=O)NO)=C\[C@@H](C)C(=O)c1ccc(N(C)C)cc1` it was 1.12 µM (active). The figure for `CCN(CC)c1ccc2cc(-c3nc4ccccc4[nH]3)c(=O)oc2c1` is 0.56 µM (active). The figure for `Oc1c(C(Nc2ccccn2)c2ccccn2)ccc2cccnc12` (stereo not given) is 36.2 µM (active); for `CC(C)C(=O)NC(c1ccco1)c1ccc2cccnc2c1O` (stereo not given) it is 7.57 µM (active) and 4.6 µM (active); for `Cc1cc(NC(c2ccccn2)c2ccc3cccnc3c2O)no1` (stereo not given) it is 8 µM (active).

Regarding `O=C(CSc1cccc2cccnc12)NCc1ccccc1`, the Potency result is “inactive”.

On to `O=C(Cc1ccccc1)NC(c1ccco1)c1ccc2cccnc2c1O` (stereo not given), for which the Potency was 16.2 µM (active).
